From PubChem
Only some compounds are listed: those with a hit (about 2.2% of all), similar ones and a draw of the others.
PLAP act – PLAP enzyme activators, biochemical, luminescence, HTS. activation fold at 20 µM. 1.2% of 96,000 active. Alkaline phosphatase, placental type (Homo sapiens), P05187. purified PLAP enzyme, luminescent substrate read-out; stronger effect = higher value; in the data active = activation fold above about 2
MRP reversal – reversal of MRP1-mediated doxorubicin resistance, primary screen, H69AR cells, doxorubicin co-treatment; 0.04% of 85,000 active; H69AR cells + 2 uM doxorubicin, CellTiter-Glo, 72 h; differential viability (reversal), % at 10 µM;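 active = viability drop by adding the cancer drug above about 55%, with treated viability meeting a 40% cutoff, limit read from the data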;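 note: larger differential means the compound sensitizes cells more to doxorubicin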
FAK blocker – FAK kinase inhibitors, primary screen, biochemical; Focal adhesion kinase 1 (Homo sapiens), Q05397; biochemical FAK kinase activity assay; inhibition, %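 (tested at 7 µM)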; 0.84% of 97,000 active; AID 727, 2007
PTPN22 inh 2 – PTPN22 phosphatase inhibitors, primary screen, biochemical, DiFMUP fluorescence, 2 µM | Tyrosine-protein phosphatase non-receptor type 22 (Homo sapiens), Q9Y2R2 | recombinant LYP catalytic domain | inhibition, % at 2 µM | 0.21% of 96,000 active;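 active = inhibition at 2 µM at or above a set limit, the screen mean plus 3 SD, cut at about 24% in these data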
Target sequence (Q9Y2R2 whole entry, looked up, the tested form may be a part): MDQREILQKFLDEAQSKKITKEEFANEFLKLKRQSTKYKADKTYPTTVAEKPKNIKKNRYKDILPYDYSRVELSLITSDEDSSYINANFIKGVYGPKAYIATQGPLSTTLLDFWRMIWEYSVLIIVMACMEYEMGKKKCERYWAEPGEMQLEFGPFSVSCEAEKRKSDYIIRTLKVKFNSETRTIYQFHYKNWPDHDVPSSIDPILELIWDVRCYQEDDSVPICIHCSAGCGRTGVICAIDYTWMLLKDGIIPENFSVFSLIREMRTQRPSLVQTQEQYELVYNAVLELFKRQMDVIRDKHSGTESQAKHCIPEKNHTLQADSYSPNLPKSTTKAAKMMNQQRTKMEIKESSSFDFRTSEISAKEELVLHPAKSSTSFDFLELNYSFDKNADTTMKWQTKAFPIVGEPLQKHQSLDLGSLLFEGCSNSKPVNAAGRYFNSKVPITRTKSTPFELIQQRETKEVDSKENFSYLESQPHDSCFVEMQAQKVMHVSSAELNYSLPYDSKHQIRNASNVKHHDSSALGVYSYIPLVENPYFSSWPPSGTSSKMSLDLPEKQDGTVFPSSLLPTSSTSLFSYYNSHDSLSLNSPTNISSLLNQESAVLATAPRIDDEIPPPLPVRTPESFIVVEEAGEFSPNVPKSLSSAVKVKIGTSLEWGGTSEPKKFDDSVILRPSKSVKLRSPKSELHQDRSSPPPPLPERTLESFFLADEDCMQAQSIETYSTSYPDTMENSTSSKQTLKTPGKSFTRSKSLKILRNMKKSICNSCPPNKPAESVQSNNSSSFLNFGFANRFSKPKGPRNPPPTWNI
MRP1 act – H69AR viability gain despite doxorubicin, primary screen, MRP-1 activator project, H69AR cells, CellTiter-Glo. AID 799, 2007. 0.61% of 140,000 active. viability rescue. viability increase, % at 10 µM;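 active = viability gain under doxorubicin at or above a set limit, the compound median plus 3 SD, cut at about 4.7% in these data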;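 note: MRP-1 overexpressing cells given doxorubicin 25 µM after compound pretreatment; 18-22 h compound pretreatment then 72 h with doxorubicin before readout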
LYP act – LYP phosphatase activators, primary screen, biochemical, DiFMUP fluorescence, 2 µM. Tyrosine-protein phosphatase non-receptor type 22 (Homo sapiens), Q9Y2R2. recombinant LYP; 0 = plate median, 100 = signal doubled. activation, % at 2 µM. 0.11% of 96,000 active. AID 697, 2007;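 active = activation at 2 µM above a set limit, the mean plus 5 SD, cut at about 37% in these data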
FAK inh confirm – FAK kinase inhibitors, retest, confirmation, biochemical | shares compounds with FAK blocker | FAK kinase biochemical inhibition assay | inhibition, % at 7 µM | 28% of 750 active
Each line names hits and unclear results; the compound was inactive in the other large screens (follow-up assays come after a bar, where shown). Cut-off read from the data, not from the text of the source, unless noted: active = inhibition above about 19%; inactive = the rest.

COc1cccc(N2CCN(c3ncnc4c3[nH]c3ccc(F)cc34)CC2C)c1 (stereo not given)	none
O=C(OCC(=O)N1CCN(C(=O)c2ccco2)CC1)c1cc(-c2ccco2)nc2ccccc12	FAK blocker 69 | FAK inh confirm inactive
CCOC(=O)CCc1c(C)nc2cc(-c3ccc(Cl)cc3)[nH]n2c1=O	none (no result: FAK blocker, PTPN22 inh 2, LYP act)
COCCNC(=O)c1c(N)n(CCCn2ccnc2)c2nc3ccccc3nc12	FAK blocker 24 | FAK inh confirm inactive
O=C(/C=C/c1ccc(O)cc1)c1ccc(NC2=C(N3CCCCC3)C(=O)c3ccccc3C2=O)cc1	FAK blocker 30 (no result: MRP reversal) | FAK inh confirm inactive
Cc1oc(-c2ccccc2)cc1C(=O)Nc1cccc2ccccc12	FAK blocker 26 | FAK inh confirm 25
COc1cccc(C(=O)NCc2ccc(-c3nc4ccccc4s3)cc2)c1	none (no result: MRP reversal)
CCOC(=O)N1CCC(NC(=O)c2cccc3c2C(=O)N(c2ccc(OC)cc2)C3)CC1	FAK blocker 44 | FAK inh confirm inactive
NC(=O)c1sc2nc3c(c(-c4ccc(Cl)cc4)c2c1N)CCCC3	none
COc1ccc(N2Cc3cccc(C(=O)NC(C)CCc4ccco4)c3C2=O)cc1 (stereo not given)	FAK blocker 33 | FAK inh confirm inactive
COC(=O)C1CCN(C(=O)COC(=O)CCc2nc3ccccc3c(=O)[nH]2)CC1	none (no result: PLAP act, MRP reversal, FAK blocker, PTPN22 inh 2, LYP act)
Nc1ncnc2nc(SCc3ccccc3)[nH]c12	PLAP act 2, FAK blocker 38 | FAK inh confirm inactive
O=C(OCC(=O)N1CCN(C(=O)c2ccco2)CC1)c1cc(-c2ccc(Cl)c(Cl)c2Cl)nc2ccccc12	FAK blocker 35 | FAK inh confirm 19
CSc1nc(NCc2ccco2)c2c3c(sc2n1)CN(C)CC3	none (no result: PLAP act)
O=C(NC(=S)Nc1cccc(NC(=O)c2ccc(Cl)cc2Cl)c1)c1cccs1	none (no result: PLAP act, MRP reversal, FAK blocker, PTPN22 inh 2, LYP act)
Cc1csc(NC(=O)CCc2c(C)nc3cc(-c4ccc(Cl)cc4)nn3c2C)n1	none (no result: PLAP act, MRP reversal, FAK blocker, PTPN22 inh 2, LYP act)
Cc1ccc(-c2c3c(nc4sc(C(N)=O)c(N)c24)CCC3)cc1	FAK blocker 22 | FAK inh confirm inactive
Cc1cccc2sc(NNC(=O)c3cc(-c4cccs4)nc4ccccc34)nc12	none (no result: PLAP act, MRP reversal, FAK blocker, PTPN22 inh 2, LYP act)
CS(=O)(=O)N1CCN(c2ccccc2NC(=O)c2ccc(Br)o2)CC1	FAK blocker 21 | FAK inh confirm inactive
COC(=O)C(Cc1c[nH]c2ccccc12)NC(=O)c1cc(-c2ccc(OC)c(OC)c2)oc1C (stereo not given)	none (no result: PLAP act, MRP reversal, FAK blocker, PTPN22 inh 2, LYP act)
O=[N+]([O-])c1ccc(N/N=C\c2cccn2-c2ccccc2)nc1	FAK blocker 30 (no result: MRP reversal) | FAK inh confirm inactive
Cc1ccc2nc(/C(C#N)=C\c3ccc(N4CCCCC4)c([N+](=O)[O-])c3)[nH]c2c1	FAK blocker 24 | FAK inh confirm inactive
C=CCN1C(=O)/C(=C2/C(=O)N(CC(=O)O)c3ccccc32)S/C1=N/c1nccs1	FAK blocker 22 (no result: MRP reversal) | FAK inh confirm inactive
CC(Sc1nc(NCc2ccccc2)nc(N(C)C)n1)C(=O)Nc1ccccc1 (stereo not given)	FAK blocker 22 (no result: MRP reversal) | FAK inh confirm inactive
CCCOC(=O)c1cccc(Nc2nc(-c3cccnc3)nc3ccccc23)c1	none (no result: PLAP act, MRP reversal, FAK blocker, PTPN22 inh 2, LYP act)
CC(=O)NC(C)c1nc2ccccc2n1C(C)C (stereo not given)	none
COc1cc(OC)c(C2N(c3ccccn3)C(=O)C3CCCN32)cc1OC (stereo not given)	none
O=C(CSc1ccc(Cl)cc1)Nc1ccc(-c2nc3ccccc3[nH]2)cc1	none (no result: PLAP act, MRP reversal, FAK blocker, PTPN22 inh 2, LYP act)
Cc1ccc(S(=O)(=O)N(C)CC(=O)OCC(=O)NC(c2ccccc2)c2ccccc2)cc1	none (no result: PLAP act, MRP reversal, FAK blocker, PTPN22 inh 2, LYP act)
O=C(c1ccco1)N1CCN(C(=O)c2cc(-c3ccccn3)nc3ccccc23)CC1	none
CC(=O)Nc1ccc(N=Cc2nc(-c3ccc(C)cc3)oc2O)cc1	FAK blocker 24 | FAK inh confirm inactive
O=C1Nc2ccccc2S/C1=C/Nc1cccc(Cl)c1	FAK blocker 26 (no result: MRP reversal) | FAK inh confirm inactive
Cc1c(N2C(=O)c3ccc4c5c(ccc(c35)C2=O)CC4)c(=O)n(-c2ccccc2)n1C	FAK blocker 70 | FAK inh confirm 41
Cn1c(COc2ccccc2)nnc1SCc1nc2ccccc2[nH]1	none
COc1ccc(C(=O)NNC2CC(=O)N(Cc3ccc(Cl)cc3)C2=O)cc1OC (stereo not given)	none (no result: PLAP act, MRP reversal, FAK blocker, PTPN22 inh 2, LYP act)
